According to publication PMC7862700, “An all-to-all approach to the identification of sequence-specific readers for epigenetic DNA modifications on cytosine”:

Experiments:
Experiment in all cases: DAPPL (digital affinity profiling via proximity ligation, sequencing); 10 mM Tris-HCl pH 7.5, 50 mM NaCl, 1 mM DTT, 4% glycerol, room temperature, 30 min; GST-TFs on glutathione beads, 16-mer random dsDNA library, 0.1% formaldehyde crosslink after washing; high values mean tight binding
Settings in all cases: protein: recombinant; tags: N-terminal GST; dsDNA, one strand shown
FLI1 = molecular target: T1, FLI1 (Homo sapiens, UniProt Q01543 1-452)
T1 sequence: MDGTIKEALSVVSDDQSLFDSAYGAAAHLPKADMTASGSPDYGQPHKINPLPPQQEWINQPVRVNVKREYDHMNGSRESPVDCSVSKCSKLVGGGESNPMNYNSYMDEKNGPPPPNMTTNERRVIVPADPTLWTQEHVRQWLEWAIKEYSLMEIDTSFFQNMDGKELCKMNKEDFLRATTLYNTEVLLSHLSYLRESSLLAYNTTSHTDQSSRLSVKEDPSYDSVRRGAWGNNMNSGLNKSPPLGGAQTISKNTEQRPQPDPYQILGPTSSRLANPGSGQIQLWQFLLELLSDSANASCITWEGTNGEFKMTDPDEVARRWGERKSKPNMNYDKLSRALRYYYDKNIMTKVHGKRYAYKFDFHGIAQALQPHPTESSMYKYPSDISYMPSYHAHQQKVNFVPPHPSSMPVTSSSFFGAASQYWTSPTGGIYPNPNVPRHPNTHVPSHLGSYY
Procedure, shortened: (§1)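 The binding signal reported is, for every hexamer, its read frequency for a factor over its read frequency for the tag-only sample. Reads came from pools of yeast-expressed, GST-fused human transcription factors on glutathione beads, barcoded with DNA and mixed with that sample, which were incubated with 200 nmole of a random double-stranded 16-mer DNA library in Tris/NaCl/DTT/glycerol buffer at room temperature for 30 min. After washing, the pools were crosslinked with 0.1% formaldehyde, proximity-ligated with BsaI/T4 ligase for 1 h at 37 °C, PCR-amplified and sequenced on an Illumina NextSeq500.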

ELK1 = molecular target: T2, ELK1 (Homo sapiens, UniProt P19419 1-428)
T2 sequence: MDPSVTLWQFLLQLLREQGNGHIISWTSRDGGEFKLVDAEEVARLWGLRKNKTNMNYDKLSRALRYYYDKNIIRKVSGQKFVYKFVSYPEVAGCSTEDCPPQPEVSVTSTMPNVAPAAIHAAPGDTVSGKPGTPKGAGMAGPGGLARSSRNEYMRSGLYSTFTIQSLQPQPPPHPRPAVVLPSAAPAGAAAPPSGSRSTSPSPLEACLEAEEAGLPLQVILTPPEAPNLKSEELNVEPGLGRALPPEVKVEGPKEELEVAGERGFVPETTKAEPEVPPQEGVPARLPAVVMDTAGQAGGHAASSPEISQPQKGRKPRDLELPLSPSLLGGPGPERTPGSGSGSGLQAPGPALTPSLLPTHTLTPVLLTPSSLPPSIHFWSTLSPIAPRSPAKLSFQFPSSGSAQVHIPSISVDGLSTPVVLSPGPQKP
Procedure, shortened: as §1

GABPA = molecular target: T3, GABPA (Homo sapiens, UniProt Q06546 1-454)
T3 sequence: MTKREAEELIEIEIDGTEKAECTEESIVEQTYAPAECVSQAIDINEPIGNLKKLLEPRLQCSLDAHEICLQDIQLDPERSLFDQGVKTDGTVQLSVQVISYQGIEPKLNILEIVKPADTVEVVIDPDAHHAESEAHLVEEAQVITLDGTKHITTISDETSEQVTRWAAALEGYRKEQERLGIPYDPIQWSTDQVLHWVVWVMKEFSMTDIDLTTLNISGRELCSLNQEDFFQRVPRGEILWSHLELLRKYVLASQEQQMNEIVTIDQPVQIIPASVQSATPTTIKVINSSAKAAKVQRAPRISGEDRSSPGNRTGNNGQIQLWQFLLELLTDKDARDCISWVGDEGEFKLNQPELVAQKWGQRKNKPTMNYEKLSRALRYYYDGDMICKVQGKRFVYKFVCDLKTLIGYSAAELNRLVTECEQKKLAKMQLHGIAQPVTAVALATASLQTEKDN
Procedure, shortened: as §1

ERG = molecular target: T4, ERG (Homo sapiens, UniProt P11308 1-479)
T4 sequence: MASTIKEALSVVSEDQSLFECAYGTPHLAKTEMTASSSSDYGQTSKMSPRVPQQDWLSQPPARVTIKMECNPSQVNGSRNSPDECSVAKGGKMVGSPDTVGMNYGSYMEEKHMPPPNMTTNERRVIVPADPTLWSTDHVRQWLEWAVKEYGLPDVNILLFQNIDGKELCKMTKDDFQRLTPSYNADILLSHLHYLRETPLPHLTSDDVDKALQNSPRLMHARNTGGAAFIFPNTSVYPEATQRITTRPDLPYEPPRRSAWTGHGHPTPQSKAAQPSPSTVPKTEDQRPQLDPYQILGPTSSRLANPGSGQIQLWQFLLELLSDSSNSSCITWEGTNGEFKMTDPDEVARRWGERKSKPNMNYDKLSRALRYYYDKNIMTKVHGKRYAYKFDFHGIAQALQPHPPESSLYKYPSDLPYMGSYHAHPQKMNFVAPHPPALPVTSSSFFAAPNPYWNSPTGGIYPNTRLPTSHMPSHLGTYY
Procedure, shortened: as §1

ELF1 = ELF1 (Homo sapiens, UniProt P32519 1-619)
Procedure, shortened: as §1

EHF = molecular target: T5, EHF (Homo sapiens, UniProt Q9NZC4 1-300)
T5 sequence: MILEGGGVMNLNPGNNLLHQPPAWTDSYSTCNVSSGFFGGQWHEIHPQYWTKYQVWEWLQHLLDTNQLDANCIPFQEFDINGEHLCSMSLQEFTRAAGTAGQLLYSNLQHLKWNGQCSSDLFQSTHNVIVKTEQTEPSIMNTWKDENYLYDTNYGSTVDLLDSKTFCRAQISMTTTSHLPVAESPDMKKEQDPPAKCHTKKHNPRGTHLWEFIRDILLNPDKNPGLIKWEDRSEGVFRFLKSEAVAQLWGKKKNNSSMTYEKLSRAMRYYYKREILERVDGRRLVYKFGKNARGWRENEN
Procedure, shortened: as §1

SPIB = SPIB (Homo sapiens, UniProt Q01892 1-262)
Procedure, shortened: as §1

FEV = molecular target: T6, FEV (Homo sapiens, UniProt Q99581 1-238)
T6 sequence: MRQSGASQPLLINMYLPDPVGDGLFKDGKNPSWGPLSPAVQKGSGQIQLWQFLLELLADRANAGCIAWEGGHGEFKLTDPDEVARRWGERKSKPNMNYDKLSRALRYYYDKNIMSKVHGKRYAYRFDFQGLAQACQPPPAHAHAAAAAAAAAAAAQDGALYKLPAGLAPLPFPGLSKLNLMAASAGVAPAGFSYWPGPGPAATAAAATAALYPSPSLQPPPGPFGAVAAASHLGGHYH
Procedure, shortened: as §1

ETV5 = ETV5 (Homo sapiens, UniProt P41161 1-510)
Procedure, shortened: as §1

SPIC = molecular target: T7, SPIC (Homo sapiens, UniProt Q8N5J4 1-248)
T7 sequence: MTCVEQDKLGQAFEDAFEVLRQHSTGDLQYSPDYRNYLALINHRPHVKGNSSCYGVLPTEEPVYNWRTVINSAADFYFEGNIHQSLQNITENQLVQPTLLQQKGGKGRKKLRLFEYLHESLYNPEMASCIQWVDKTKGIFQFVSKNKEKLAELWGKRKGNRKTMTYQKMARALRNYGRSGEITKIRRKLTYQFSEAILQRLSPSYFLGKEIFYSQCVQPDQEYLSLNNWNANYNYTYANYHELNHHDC
Procedure, shortened: as §1

ELF4 = ELF4 (Homo sapiens, UniProt Q99607 1-663)
Procedure, shortened: as §1

ERF = molecular target: T8, ERF (Homo sapiens, UniProt P50548 1-548)
T8 sequence: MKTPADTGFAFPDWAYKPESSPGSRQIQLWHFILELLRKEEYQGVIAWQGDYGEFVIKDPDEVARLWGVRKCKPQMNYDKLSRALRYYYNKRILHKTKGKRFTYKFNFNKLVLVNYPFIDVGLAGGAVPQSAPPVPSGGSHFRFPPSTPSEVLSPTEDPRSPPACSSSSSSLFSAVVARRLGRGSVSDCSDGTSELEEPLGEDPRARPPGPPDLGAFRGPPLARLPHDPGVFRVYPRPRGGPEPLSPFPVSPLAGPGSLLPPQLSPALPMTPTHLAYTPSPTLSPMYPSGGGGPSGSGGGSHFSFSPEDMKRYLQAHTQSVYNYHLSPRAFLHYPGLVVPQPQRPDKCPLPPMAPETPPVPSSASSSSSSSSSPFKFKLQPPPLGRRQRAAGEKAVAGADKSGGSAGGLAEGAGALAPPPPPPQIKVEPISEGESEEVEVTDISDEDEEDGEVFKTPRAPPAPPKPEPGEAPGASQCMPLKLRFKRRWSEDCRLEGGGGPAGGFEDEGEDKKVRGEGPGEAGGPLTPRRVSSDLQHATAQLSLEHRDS
Procedure, shortened: as §1

ETV3L = molecular target: T9, ETV3L (Homo sapiens, UniProt Q6ZN32 1-361)
T9 sequence: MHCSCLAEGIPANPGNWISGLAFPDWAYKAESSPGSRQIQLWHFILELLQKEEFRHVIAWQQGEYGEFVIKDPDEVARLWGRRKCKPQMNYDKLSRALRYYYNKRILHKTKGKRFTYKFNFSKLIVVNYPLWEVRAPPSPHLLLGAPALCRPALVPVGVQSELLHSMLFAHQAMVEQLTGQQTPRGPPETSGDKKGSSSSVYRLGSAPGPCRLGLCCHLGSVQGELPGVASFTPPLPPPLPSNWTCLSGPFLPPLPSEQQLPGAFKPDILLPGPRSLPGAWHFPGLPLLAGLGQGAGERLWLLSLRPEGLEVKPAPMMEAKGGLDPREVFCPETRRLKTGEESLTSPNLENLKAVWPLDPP
Procedure, shortened: as §1

ETS2 = molecular target: T10, ETS2 (Homo sapiens, UniProt P15036 1-469)
T10 sequence: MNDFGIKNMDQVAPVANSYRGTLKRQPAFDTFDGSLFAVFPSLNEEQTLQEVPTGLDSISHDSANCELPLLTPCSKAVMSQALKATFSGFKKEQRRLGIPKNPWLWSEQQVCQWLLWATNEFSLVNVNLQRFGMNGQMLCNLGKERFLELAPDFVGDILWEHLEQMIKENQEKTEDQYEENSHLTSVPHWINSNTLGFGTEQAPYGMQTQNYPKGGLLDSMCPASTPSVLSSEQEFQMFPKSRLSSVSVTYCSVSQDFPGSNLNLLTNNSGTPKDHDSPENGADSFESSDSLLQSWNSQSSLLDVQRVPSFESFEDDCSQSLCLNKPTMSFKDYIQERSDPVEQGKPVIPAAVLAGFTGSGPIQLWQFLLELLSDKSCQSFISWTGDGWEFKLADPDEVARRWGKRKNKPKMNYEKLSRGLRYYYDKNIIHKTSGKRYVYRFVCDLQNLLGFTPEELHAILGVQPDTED
Procedure, shortened: as §1

SPDEF = molecular target: T11, SPDEF (Homo sapiens, UniProt O95238 1-335)
T11 sequence: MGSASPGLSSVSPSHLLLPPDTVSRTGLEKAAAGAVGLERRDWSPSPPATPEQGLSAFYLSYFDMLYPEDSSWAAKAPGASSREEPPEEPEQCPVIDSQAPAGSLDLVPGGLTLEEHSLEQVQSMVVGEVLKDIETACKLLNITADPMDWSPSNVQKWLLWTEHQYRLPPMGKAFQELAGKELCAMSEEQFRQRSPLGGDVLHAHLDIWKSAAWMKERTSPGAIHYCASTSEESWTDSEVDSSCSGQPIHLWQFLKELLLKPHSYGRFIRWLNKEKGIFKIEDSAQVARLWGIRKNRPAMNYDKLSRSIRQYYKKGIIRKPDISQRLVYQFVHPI
Procedure, shortened: as §1

ETV3 = molecular target: T12, ETV3 (Homo sapiens, UniProt P41162-2 1-143)
T12 sequence: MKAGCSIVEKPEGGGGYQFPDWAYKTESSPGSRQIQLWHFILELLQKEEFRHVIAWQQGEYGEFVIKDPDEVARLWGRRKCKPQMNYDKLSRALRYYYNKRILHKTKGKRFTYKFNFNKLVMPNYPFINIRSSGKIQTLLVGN
Procedure, shortened: as §1

ETV6 = ETV6 (Homo sapiens, UniProt P41212 1-452)
Procedure, shortened: as §1

ETV5, sequence (P41161 whole entry): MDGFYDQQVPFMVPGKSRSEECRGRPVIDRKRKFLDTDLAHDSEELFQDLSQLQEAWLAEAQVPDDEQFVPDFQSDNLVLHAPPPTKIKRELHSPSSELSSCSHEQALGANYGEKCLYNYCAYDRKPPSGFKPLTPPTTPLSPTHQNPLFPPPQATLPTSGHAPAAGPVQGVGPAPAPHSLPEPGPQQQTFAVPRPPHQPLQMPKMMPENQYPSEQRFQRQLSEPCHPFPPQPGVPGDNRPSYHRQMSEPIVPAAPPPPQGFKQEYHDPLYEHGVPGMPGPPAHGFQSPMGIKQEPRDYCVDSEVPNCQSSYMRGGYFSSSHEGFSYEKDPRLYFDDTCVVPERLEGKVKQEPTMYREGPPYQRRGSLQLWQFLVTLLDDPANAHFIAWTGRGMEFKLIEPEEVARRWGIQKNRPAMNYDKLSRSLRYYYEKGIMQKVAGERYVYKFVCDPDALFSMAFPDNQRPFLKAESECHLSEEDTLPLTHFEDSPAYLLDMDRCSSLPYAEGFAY
ELF1, sequence (P32519 whole entry): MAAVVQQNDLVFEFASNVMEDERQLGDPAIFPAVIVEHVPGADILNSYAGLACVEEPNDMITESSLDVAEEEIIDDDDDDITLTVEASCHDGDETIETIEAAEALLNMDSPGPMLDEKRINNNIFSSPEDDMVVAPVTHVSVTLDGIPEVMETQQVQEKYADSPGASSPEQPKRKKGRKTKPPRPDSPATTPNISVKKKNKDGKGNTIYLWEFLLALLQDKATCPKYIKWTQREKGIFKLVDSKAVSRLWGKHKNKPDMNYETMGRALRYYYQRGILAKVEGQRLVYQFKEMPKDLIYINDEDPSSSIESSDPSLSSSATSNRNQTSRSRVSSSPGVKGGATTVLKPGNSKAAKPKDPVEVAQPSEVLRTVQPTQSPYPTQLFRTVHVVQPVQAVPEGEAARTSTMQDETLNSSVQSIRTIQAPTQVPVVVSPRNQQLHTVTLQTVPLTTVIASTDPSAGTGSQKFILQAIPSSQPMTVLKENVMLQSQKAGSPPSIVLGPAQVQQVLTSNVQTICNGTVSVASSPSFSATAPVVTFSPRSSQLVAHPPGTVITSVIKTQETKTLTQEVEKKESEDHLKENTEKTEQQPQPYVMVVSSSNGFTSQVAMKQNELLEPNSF
ELF4, sequence (Q99607 whole entry): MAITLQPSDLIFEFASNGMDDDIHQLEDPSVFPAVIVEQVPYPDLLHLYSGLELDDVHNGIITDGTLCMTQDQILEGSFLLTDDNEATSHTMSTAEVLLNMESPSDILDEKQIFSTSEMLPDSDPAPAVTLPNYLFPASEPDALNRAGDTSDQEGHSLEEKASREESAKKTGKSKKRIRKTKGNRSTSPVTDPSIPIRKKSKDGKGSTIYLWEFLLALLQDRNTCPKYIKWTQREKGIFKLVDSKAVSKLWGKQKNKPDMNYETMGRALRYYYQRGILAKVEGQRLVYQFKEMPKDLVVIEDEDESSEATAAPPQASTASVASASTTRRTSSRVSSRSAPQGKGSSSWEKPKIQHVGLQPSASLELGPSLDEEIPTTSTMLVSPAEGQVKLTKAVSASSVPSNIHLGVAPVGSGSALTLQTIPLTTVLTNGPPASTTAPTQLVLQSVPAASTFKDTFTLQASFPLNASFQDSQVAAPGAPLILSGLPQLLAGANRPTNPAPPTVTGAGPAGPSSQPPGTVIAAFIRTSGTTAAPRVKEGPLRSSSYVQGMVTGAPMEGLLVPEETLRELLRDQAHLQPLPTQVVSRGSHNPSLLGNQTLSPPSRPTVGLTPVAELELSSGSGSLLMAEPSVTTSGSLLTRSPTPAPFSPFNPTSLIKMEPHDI
SPIB, sequence (Q01892 whole entry): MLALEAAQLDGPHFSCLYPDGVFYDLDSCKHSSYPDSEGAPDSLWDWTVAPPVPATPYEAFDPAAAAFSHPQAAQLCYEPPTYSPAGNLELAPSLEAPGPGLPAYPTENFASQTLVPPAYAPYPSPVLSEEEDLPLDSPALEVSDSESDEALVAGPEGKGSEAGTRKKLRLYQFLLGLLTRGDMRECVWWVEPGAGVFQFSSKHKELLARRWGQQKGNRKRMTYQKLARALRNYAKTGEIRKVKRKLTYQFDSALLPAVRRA
ETV6, sequence (P41212 whole entry): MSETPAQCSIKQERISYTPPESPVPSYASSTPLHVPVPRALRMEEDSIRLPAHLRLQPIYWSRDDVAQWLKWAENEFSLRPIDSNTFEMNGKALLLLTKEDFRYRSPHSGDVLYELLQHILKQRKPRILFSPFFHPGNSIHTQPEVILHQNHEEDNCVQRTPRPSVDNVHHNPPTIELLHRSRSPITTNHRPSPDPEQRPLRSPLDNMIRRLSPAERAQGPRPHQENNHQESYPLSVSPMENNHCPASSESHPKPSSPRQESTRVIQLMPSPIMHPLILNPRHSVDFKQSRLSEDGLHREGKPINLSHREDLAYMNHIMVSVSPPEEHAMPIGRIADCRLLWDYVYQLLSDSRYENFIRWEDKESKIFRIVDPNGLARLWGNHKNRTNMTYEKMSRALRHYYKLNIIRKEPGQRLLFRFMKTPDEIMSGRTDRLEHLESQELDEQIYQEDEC

In the case of CCGCTG, the binding signal (FLI1) is reported as 1.13 fold enrichment (6-mer frequency, TF over GST control), the binding signal (ELK1) is reported as 1.03 fold enrichment (6-mer frequency, TF over GST control) and the binding signal (GABPA) is reported as 1.02 fold enrichment (6-mer frequency, TF over GST control). The binding signal (ERG) was 1.05 fold enrichment (6-mer frequency, TF over GST control), the binding signal (ELF1) was 1 fold enrichment (6-mer frequency, TF over GST control) and the binding signal (EHF) was 1.05 fold enrichment (6-mer frequency, TF over GST control). For the same sequence, the binding signal (SPIB) was 1.07 fold enrichment (6-mer frequency, TF over GST control), the binding signal (FEV) was 1.11 fold enrichment (6-mer frequency, TF over GST control) and the binding signal (ETV5) was 1.06 fold enrichment (6-mer frequency, TF over GST control). The binding signal (SPIC) was 1.08 fold enrichment (6-mer frequency, TF over GST control), the binding signal (ELF4) was 1.06 fold enrichment (6-mer frequency, TF over GST control) and the binding signal (ERF) was 1.03 fold enrichment (6-mer frequency, TF over GST control). The binding signal (ETV3L) was 1.04 fold enrichment (6-mer frequency, TF over GST control), the binding signal (ETS2) was 1.06 fold enrichment (6-mer frequency, TF over GST control) and the binding signal (SPDEF) was 1.01 fold enrichment (6-mer frequency, TF over GST control). For the same sequence, the binding signal (ETV3) was 1.08 fold enrichment (6-mer frequency, TF over GST control) and the binding signal (ETV6) was 1.11 fold enrichment (6-mer frequency, TF over GST control).
